Data taken from PubChem BioAssay (NCI).
Compounds without any hit were thinned out: in the full panel of roughly 79,000, 15% have a hit. Cut-off read from the data, not from the text of the source: active = growth inhibition above about 70%; inactive = the rest.

Assays:
[1] = NCI Yeast Anticancer Drug Screen. Data for the rad50 strain (AID 155);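 note: 0% = growth of vehicle-only cultures of the same strain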; conditions: S. cerevisiae rad50 strain growth inhibition; at 50.0 µM; hits give high values
Outline: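 Vehicle-treated cultures provide the reference for the growth inhibition reported for compound-exposed, repair-deficient yeast.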

[2] = NCI Yeast Anticancer Drug Screen. Data for the mec2-1 strain (AID 157); conditions: S. cerevisiae mec2-1 strain, at 50.0 µM, hits give high values
Outline: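 mec2-1 yeast strain, carrying an alteration in DNA damage repair or cell cycle control, was exposed to compounds; growth inhibition was measured relative to vehicle-treated controls.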

[3] = NCI Yeast Anticancer Drug Screen. Data for the sgs1 mgt1 strain (AID 161);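 note: 0% = growth of cultures given vehicle only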; conditions: S. cerevisiae sgs1 mgt1 strain, at 50.0 µM, hits give high values
Outline: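 This yeast growth screen uses a strain with defined DNA-repair lesions; compound-treated growth is compared with vehicle-treated growth.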

[4] = NCI Yeast Anticancer Drug Screen. Data for the cln2 rad14 strain (AID 165);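 note: 0% = growth equal to vehicle treated cultures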; conditions: S. cerevisiae cln2 rad14 strain, at 50.0 µM, hits give high values
Outline: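 Yeast carrying cln2 and rad14 alterations (cell cycle control and DNA damage repair) were exposed to compounds. Growth inhibition was measured against vehicle-treated controls.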

[5] = NCI Yeast Anticancer Drug Screen. Data for the bub3 strain (AID 167); conditions: S. cerevisiae bub3 mutant strain, at 50.0 µM, hits give high values
Outline: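 Mutant yeast screening strain plus compound; vehicle-treated cultures serve as the 0% inhibition reference.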

[6] = NCI Yeast Anticancer Drug Screen. Data for the mlh1 rad18 strain (AID 175); conditions: S. cerevisiae mlh1 rad18 strain growth inhibition; at 50.0 µM; hits give high values
Outline: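 Growth inhibition of the yeast strain was measured after compound exposure and expressed relative to vehicle-treated controls. The strain carries defined defects in DNA damage repair.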

Measured: growth inhibition

O=C1CC(C(=O)O)Cc2c(Br)ccc(O)c21 (stereo not drawn)
inactive: [1] 20.8% | [2] 13.8% | [3] -22.5% | [4] -3.6% | [5] -34% | [6] -44.4%

CCN(CC)Cc1ccccc1COC(=O)/C=C/c1ccccc1
inactive: [1] 9.8% | [2] 13.3% | [3] 11.6% | [4] 7.1% | [5] 12.9% | [6] 13.9%

C[N+]1(C)C/C(=C\c2ccc(O)cc2)C(=O)/C(=C/c2ccc(O)cc2)C1
inactive: [1] -0.75% | [2] -16.3% | [3] 4.05% | [4] -6% | [5] -9.75% | [6] -14.2%

CC(C)(Oc1ccc2c(=O)cc(-c3ccc(Cl)cc3)oc2c1)C(=O)Nc1c(Cl)cccc1Cl
inactive: [1] 16.4% | [2] -20.1% | [3] 6.45% | [4] -14.9% | [5] 2.75% | [6] 16.8%

Cc1c(-c2ccccc2)c(=O)oc2ccc(Cl)cc12
inactive: [1] -34% | [2] -8.5% | [3] 1.1% | [4] -9.85% | [5] -14.9% | [6] -15.2%

CN(C)C1=CC(=S)NC2CCCCC12 (stereo not drawn)
inactive: [1] 4.1% | [2] -4.7% | [3] 10.6% | [4] 2.05% | [5] -10.1% | [6] 22.1%

O=C(CCN1CCOCC1)Nc1ccc(F)cc1F
inactive: [1] -18.8% | [2] 3.35% | [3] -3.15% | [4] 7.25% | [5] -36.5% | [6] -6.1%

COc1cc(Br)c(Br)cc1Br
inactive: [1] 6.8% | [2] 4.35% | [3] -17.7% | [4] 12.5% | [5] 4.9% | [6] 10.5%

O=S(=O)(Oc1ccc(-c2ccccc2)cc1Br)c1ccccc1
inactive: [1] 13% | [2] -0.85% | [3] 5.55% | [4] 8.3% | [5] 1.8% | [6] -5.6%

Cc1cccc(C)c1NC(=O)C(=O)C(C#N)c1c(Cl)cccc1Cl (stereo not drawn)
inactive: [1] -38% | [2] 5.2% | [3] 16.4% | [4] -25.2% | [5] -4.85% | [6] 10.7%

COC1CC(NC(C)=O)C2OC(c3ccccc3)OCC2O1 (stereo not drawn)
inactive: [1] 4.35% | [2] 11.2% | [3] -10.2% | [4] 6.1% | [5] -3.45% | [6] 4.45%

CCOC(=O)c1ccc(NC(=O)CCCCl)cc1
inactive: [1] 6.15% | [2] -14.2% | [3] -8.75% | [4] 8.55% | [5] 12.7% | [6] -24.3%

C=CC1(C)CCC2C(=CCC3C2(C)CC(O)C(O)C3(C)COC2OC(C(=O)O)C(O)C(O)C2O)C1 (stereo not drawn) (tested in a mixture with another compound)
inactive: [1] 16.1% | [2] -3.55% | [3] -6.9% | [4] 18.3% | [5] 4.95% | [6] -67.3%

CCCCCCCCCCCCCCCCSc1ccc(Br)cc1
inactive: [1] 45% | [2] 7% | [3] 23.9% | [4] 1.8% | [5] 2.2% | [6] 21%

Nc1nc(-c2ccncc2)cc(-c2cc(-c3ccncc3)nc(N)n2)n1
inactive: [1] -7.7% | [2] -0.25% | [3] -8.65% | [4] -21.9% | [5] -12.3% | [6] 10.3%

c1ccc2c3c(cc(CCc4cc5c(c6ccccc46)CCCC5)c2c1)CCCC3
inactive: [1] -9.8% | [2] -18.3% | [3] -5.65% | [4] -16% | [5] -8.9% | [6] -4.2%

CCOC(=O)COc1cc2c(cc1Cc1ccc(OC)cc1)OCO2
inactive: [1] -5.4% | [2] -7.45% | [3] 5.45% | [4] 6.2% | [5] 39.4% | [6] 11.7%

CCCCc1c(O)c(N=NC(=O)C[N+](C)(C)C)c2ccccc2c1O
inactive: [1] 31.5% | [2] 40.2% | [3] 22.8% | [4] 11.6% | [5] 0.85% | [6] 36.9%

COC1(OC)C=NNc2nccn21
inactive: [1] 2.05% | [2] -2.5% | [3] 3.3% | [4] 19.6% | [5] -5.9% | [6] -5.3%

CCCCC(C(=O)O)C(=O)O
inactive: [1] -15.3% | [2] -13.4% | [3] -21.8% | [4] 1.1% | [5] -2.05% | [6] -18.4%

CC(C)C(=O)OCc1ccccc1
inactive: [1] 0.95% | [2] -5.7% | [3] -6.75% | [4] -3.9% | [5] -10.8% | [6] -24.9%

Nc1nnnn1NC(=O)NCCCl
inactive: [1] -43.7% | [2] -38.7% | [3] -35.9% | [4] -18.4% | [5] -27.4% | [6] -26.5%

CCOC(=O)CSc1cc(C)[o+]c(C)c1
inactive: [1] 4.6% | [2] 6.25% | [3] 6.8% | [4] 15% | [5] -6.4% | [6] -3.15%

CC1(C)NC(=S)N(O)C1(C)C
inactive: [1] 0.1% | [2] -5.65% | [3] -19.8% | [4] -11.9% | [5] 10.8% | [6] -4.8%

COc1cc(COC(=O)Nc2ccccc2F)cc(OC)c1OC
inactive: [1] -4.9% | [2] -19.1% | [3] 7.25% | [4] 5.85% | [5] 19.6% | [6] -10%

O=C(Cc1ccccc1)NN1C(=O)/C(=C\c2cccc([N+](=O)[O-])c2)SC1=Nc1ccccc1
inactive: [1] -2.7% | [2] -15.2% | [3] 9.95% | [4] 17.1% | [5] -14.8% | [6] 0.85%

Cn1c(SCc2ccc(F)cc2)nnc1C12CC3CC(CC(C3)C1)C2
inactive: [1] -32.2% | [2] -12.2% | [3] -22.6% | [4] -1.95% | [5] -17.4% | [6] -48.1%

Oc1cc(O)c2c(-c3c(O)c(-c4ccc(O)c(O)c4)[o+]c4cc(O)cc(O)c34)c(O)c(-c3ccc(O)c(O)c3)[o+]c2c1
inactive: [1] 44.4% | [2] 4.85% | [3] 9.6% | [4] 11.1% | [5] 22.7% | [6] 21.8%

CCOC(=O)Nc1cc(Cl)c2ncn(C(=O)OCC)c2n1
inactive: [1] 40.3% | [2] 16.2% | [3] 10.9% | [4] 18.9% | [5] 3.05% | [6] 17.9%

O=C(/C=C(\C(=O)c1ccccc1)c1ccccc1)c1ccc(Cl)cc1
inactive: [1] -12% | [2] 8.5% | [3] -4.45% | [4] 1.05% | [5] -13.1% | [6] -24.6%

CCCCC(N)=O
inactive: [1] -21.9% | [2] -9.05% | [3] 9.8% | [4] 5.7% | [5] -5.2% | [6] 4.3%

COc1ccc(C(=O)c2ccc(OC)c3ccccc23)c2ccccc12
inactive: [1] -7.3% | [2] -5.8% | [3] -1.2% | [4] -22.9% | [5] 3.35% | [6] 4.25%

Cc1c2ccccc2nc(CSCCO)[n+]1[O-]
inactive: [1] -10.8% | [2] -22.1% | [3] -7.95% | [4] -2.1% | [5] 5.5% | [6] -16.2%

S=C(c1ccccc1Cl)N1CCOCC1
inactive: [1] 18.2% | [2] -22.2% | [3] 14.7% | [4] 17.1% | [5] 20.1% | [6] 13.8%

COC(=O)C(c1ccccc1)S(=O)(=O)c1ccccc1 (stereo not drawn)
inactive: [1] -2.75% | [2] -13.3% | [3] 3.6% | [4] -2.75% | [5] -21.4% | [6] -5.5%

COC1(OC)C(c2ccc([N+](=O)[O-])cc2)C([N+](=O)[O-])C1(OC)OC (stereo not drawn)
inactive: [1] -14.1% | [2] -16.1% | [3] -32% | [4] -11.4% | [5] -8.4% | [6] -17.6%

Fc1ccc(Oc2nc3ccccc3nc2-c2ccccc2)cc1
inactive: [1] -3.35% | [2] 4.5% | [3] -2.15% | [4] 5.55% | [5] -9.4% | [6] 25.7%

C/C(CC(O)(C(F)(F)F)C(F)(F)F)=N\NC(N)=S
inactive: [1] -30.1% | [2] -14.7% | [3] -12.9% | [4] 9.55% | [5] 7.1% | [6] -9.3%
